The record followed here is the supplement of paper PMC6555819.

This test relates to VDR:RXRa (NR concentration 270 nM, RXRa partner concentration 90 nM). Description: PBM binding z-score (relative to random genomic background probes); higher = stronger binding; sequences stand for … in GC…GCGATTGACAGCGTAGAATGAAGG
The protocol: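 Protein-binding microarray (Agilent 4x180K custom design, double-stranded 60-nt probes: 5' GC cap, 34-nt variable region, 24-nt constant primer region; full probe sequence given). Purified or IVT nuclear receptor:RXRα heterodimers (3:1 NR:RXRα, mostly 270:90 nM) or homodimers were incubated for 1 h in PBS with 2% milk and no ligand, then detected with Alexa488 antibodies. Fluorescence from o1-orientation probes (~5 replicates averaged) was converted to z-scores against 500 random hg19 background probes. Variable regions are seed direct-repeat (DR0–DR5) sites, all their single-nucleotide variants and half-site ablations.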
For GCGACTGGGGCATCAGCATGTTACCATAACTTAA, the PBM binding z-score was -0.304.
The result for TCTGCAAGGTCAACGATGGTCAGCTAATCTGCTA reads 4.53; that for CCTGCTGGGCCAAGGTCATTGATCAGTCAAAGCA, 3.06; that for CAGACTGGGGCAAGGTTACCATAACGCACAGCCA, 0.28.
The result for CCAGACAGGTGAGAAGGTAACTAAGCCTCGATTA reads -0.0342; that for TCAAATAGGTAATACAGGTGAAAGTCGGCATCTA, 1.28.
To GCAGACAGGTGAAAGGCAGGTAACTCAGGGTGGC belongs -0.303.
Consider AGTCAAAGTTCAGGACGAGGTAACTTAAAGCACG, for which the PBM binding z-score turned out to be 3.1.
The result for CCGAGTAGGTTATGTGGCATTCAGGCAACGGTGA reads -0.184; that for AGAATGAGGTTATAAGTAGATCAGGGAAGAAAGT, 1.26.
TCGAGTAGGTTGCCAATGGGGCATTCAGCTTTCT displayed a PBM binding z-score of -0.316.
To CAAACTAGGTCAAGAAAGGTCAAAGTCGAATGAC belongs 6.44; to CGTCCACGGTCAAAGGTCAGTGAAGAGATGACGG, 3.76; to TCGAGTAGGTTACCAATGGGGCAGTCAGCTTTCT, -0.0931.
The result for CCTAGCAGGCCTATCTGGGTCACTCAAGGCTTGA reads 0.253; that for CATACAGGGTCAGCAAGGCCAGAGTAGGGACGGC, 5.7.
To GCTACTAGGTCAGGTTGGTCAGCTAACGGGTACG belongs 0.914; to GCTGCTAGGTCAACGGATGGTCAGCTAAAGCTCG, 0.92.
Regarding CGTCAAAGTTCAAGATAACGTAACAGAAAGCAGC, the PBM binding z-score worked out at 3.2.
The result for CAAACTAGGTCACCGGAAGGACAAAGTCCGCATG reads 3.49; that for ATCGAAAGGTCGTGGGGTGAGTATACAGAAAGGC, 4.83; that for ATATGTAGGTTACATCCGGGACATTCAGGCTATG, 1.14.
In turn, ATCTCTAGGTAAAGATAGATCAGTGAATGCAAAT had a PBM binding z-score of 0.00458.
Take TAGCCTAGGTCATGGGCCGGTATACCACGCGAAC: the PBM binding z-score was found to be 2.18.
Consider CCGGCTAGGTCATGGTCAGCTAATCTACAGTATG, for which the PBM binding z-score came to 1.63.
To TGAATGAAGTTATAAGATCAGGGAACGTTGCAAA belongs -0.457; to GCTAGCAGGCCATTTGGGTTACTCAATGACGGGC, -0.436; to TCATATAGGTAAACAGGTGTAAGTCCGTAAGTTA, 1.6.
Sequence GTACCTAGGTGAATAGGTCGTTGATGAGTAGGCG yielded a PBM binding z-score of 0.549.
CCCACTGGGCCAAAAAGGTCATTGATGCCGATAA: the PBM binding z-score was determined as 4.94.
The result for CCTAGTTGGTCAGGAGGACACACACCGGATATGA reads 0.204; that for TGTCAAAGTTCAAAGGTATCGTAAGTATCCACAC, 4.75; that for CGTCCAAGGTCAAAGGTCAGTGACGAGATGACGG, 6.67.
In the case of GCATATAGGTATTACAAGGTGAAAGTCCGATTGT, the PBM binding z-score turned out to be 0.134.
On to ATTGAAAGGTCGTGAGGTGAGTATACAGAAAGGC, for which the PBM binding z-score came out at 3.71.
ATCGAAAGGTCGAGGCGAGTATAGAGAAAGGGAA had a PBM binding z-score of 2.33.
With TGAATGAGGTTATAAGATCACGGAACGTTGCAAA, the PBM binding z-score was found to be 1.53.
With ACTAGTTGGTCAGCTGAGGTCAGACACAATTCGG, the PBM binding z-score is 3.07.
As to ACAGACAGGTGAGTGAAGGTAACTCTGCTGGACG, the PBM binding z-score was -0.344.
For the sequence TCTTGTAGATAAATAGAGGTTAAGAAAGTGCGCT, the PBM binding z-score amounted to 1.87.
